Structures are written as SMILES. The panel holds about 83,000 compounds, 20% with a hit somewhere; the sample as a whole holds those more often.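 Single-dose data. Exposure time 48 hours. Values below 10 considered active.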 A number with no mark means an inactive call. The source made the active and inactive calls.

The first assay deals with SN12C renal. The experiment in a line: NCI-60 one-dose screen, 48 h (100 = growth as untreated, 0 = no growth, -100 = all killed). As to conditions: 10 µM.
Take `Cc1ccc(NC(=O)NC2CCCCC2)cc1`: the growth was 106%.

With `Clc1ccc(Nc2ccnc(NCCNc3ccnc4cc(Cl)ccc34)n2)cc1`, the growth is 48%.

Turning to `COc1cc(Nc2ccnc(NCCCNc3ccnc4cc(Cl)ccc34)n2)cc(OC)c1`, the growth was 22.6%.

Regarding `c1ccc2c(-c3nc(N4CCOCC4)c4c5c(sc4n3)CCCCCC5)cccc2c1`, the growth was 99.5%.

`COc1ccc(S(=O)(=O)Nc2c(/C=C\c3cc(OC)c(OC)c(OC)c3)ccc(OC)c2O)cc1`: the growth was 20.9%.

Regarding `COc1ccc2nc3cc(Cl)ccc3c(NCCNCC(C)O)c2c1` (stereo not drawn), the growth was 27.3%.

As for `COc1ccc(-c2cc(/C=C3\C(=O)Nc4ccc(Cl)cc43)[nH]n2)cc1OC`, the growth was 87.1%.

Consider `Cc1nc2c(c(=O)[nH]1)OCN(Cc1ccccc1)C2`, for which the growth was 104%.

Regarding `COc1cc(NC(=O)c2sc3nc4c(cc3c2N)C(O)CCC4)cc(OC)c1` (stereo not drawn), the growth is 93.5%.

Take `CC/C(=C(/c1ccc(OCCN(C)C)cc1)c1ccc(OC(=O)CCCCC(=O)c2c(C)[nH]c(/C=C3\N=C(c4ccc[nH]4)C=C3OC)c2C)cc1)c1ccccc1`: the growth was 62.3%.

As to `c1ccc(CP(Cc2ccccc2)c2ccccc2)cc1`, the growth was 100%.

On to `COc1cc(-c2cc(/C=C/C(=O)c3ccc(N)cc3)[nH]n2)cc(OC)c1OC`, for which the growth is 13.2%.

For `CC(C)(Cl)CCC1=C(Cl)C(=O)c2ccccc2C1=O`, the growth is 79.9%.

As to `COc1ccc(-c2nn(-c3cccc(NC(=O)Nc4ccccc4)c3)cc2-c2ccncc2)cc1Cl`, the growth is 31.4%.

In the case of `O=C(c1cccs1)c1ccccc1Cc1ccccc1`, the growth is 96.4%.

For `FC(F)(F)c1ccc(-c2cnc(Cl)nc2N2CCC3(CC2)OCCO3)cc1`, the growth is 103%.

On to `COc1ccc(-c2nsc3c2NC(=O)CC3c2ccc(F)cc2)cc1` (stereo not drawn), for which the growth is 51.6%.

Take `Nc1ccc2c(c1)C1(CCC2)NC(=O)NC1=O` (stereo not drawn): the growth is 97.3%.

Regarding `O=C(Nc1cccc(-n2cc(-c3ccncc3)c(-c3cc(O)cc(Cl)c3)n2)c1)c1ccc(N2CCOCC2)c(C(F)(F)F)c1`, the growth is 46.4%.

`COc1cc2cc3c(nc2cc1OC)CCN3Cc1ccc(NC(=O)Nc2cc(C(F)(F)F)cc(C(F)(F)F)c2)cc1`: the growth is 74.3%.

As for `COc1ccc(-c2nn(-c3cccc(NC(=O)c4cccc(C(F)(F)F)c4)c3)cc2-c2ccncc2)cc1Cl`, the growth was 45.3%.

Regarding `COc1ccc(-c2nc3sccn3c2-c2nc3c([nH]2)C(=O)c2ccccc2C3=O)cc1`, the growth was 86%.

Turning to `O=C1/C(=C\c2ccccc2)CN(C(=O)c2ccccc2)C/C1=C\c1ccccc1`, the growth was 5.88% (active).

Turning to `CCOC(=O)C1(CC(C)C)CCOC1=O` (stereo not drawn), the growth was 94.7%.

As for `CCOC(=O)N1C/C(=C/c2ccc(Cl)cc2)C(=O)/C(=C/c2ccc(Cl)cc2)C1`, the growth was 72.2%.

Turning to `CCN1CCCC1CNC(=O)c1ncc(-c2ccc(C(F)(F)F)cc2)c(NC2CCCCCC2)n1` (stereo not drawn), the growth is 86.7%.

Turning to `CCOC(=O)N/N=C\C(C)=N\NC(=O)OCC`, the growth is 94.6%.

Regarding `Cc1cc2c(C)c3cc(C)c(N)cc3nc2cc1N`, the growth is 12.5%.

`COc1ccc(-c2cc(/C=C/C(=O)c3cc(OC)c(OC)c(OC)c3)[nH]n2)cc1OC`: the growth is 8.28% (active).

`CC(=O)N1N=C(c2ccc(Cl)cc2)CC1c1sc(Cl)nc1Cl` (stereo not drawn): the growth is 69.6%.

Consider `O=C1/C(=C/c2ccc([N+](=O)[O-])s2)Oc2ccccc21`, for which the growth is -23.1% (active).

As for `CN(C)Cc1cn(-c2ncc(-c3ccc(C(F)(F)F)cc3)c(NC3CCCCCC3)n2)nn1`, the growth is 87.5%.

With `CSCCCNC(=O)c1ccc2c(c1)/C(=C/c1[nH]c(C)cc1C)C(=O)N2`, the growth is 22%.

In the case of `Fc1cc(C(F)(F)F)ccc1-c1cncnc1NC1CCCCCC1`, the growth was 89.7%.

On to `CCOC(=O)N1C/C(=C/c2ccc(OC)cc2)C(=O)/C(=C/c2ccc(OC)cc2)C1`, for which the growth was 50.2%.

Turning to `COc1ccc2c(c1)N(CCO)C1=C(C(=O)OC1)C2c1cc(OC)c(OC)c(OC)c1` (stereo not drawn), the growth was 26%.

Consider `Cc1cccc(C)c1NC(=O)c1sc2nc3c(cc2c1N)C(=O)CCC3`, for which the growth was 90.1%.

For `COc1ccc2c(c1OC)O/C(=C\c1ncc([N+](=O)[O-])n1C)C2=O`, the growth was 11.8%.

Consider `COc1ccc(Oc2nc(NC3CCCC3)nc(Sc3ccc(OC)cc3)n2)cc1`, for which the growth is 78.9%.

A further assay concerns UO-31 renal. The assay is described as above. Particulars: 10 µM.
For the molecule `Cc1ccc(NC(=O)NC2CCCCC2)cc1`, the growth is 96%.

For `Clc1ccc(Nc2ccnc(NCCNc3ccnc4cc(Cl)ccc34)n2)cc1`, the growth was -26.3% (active).

Consider `COc1cc(Nc2ccnc(NCCCNc3ccnc4cc(Cl)ccc34)n2)cc(OC)c1`, for which the growth is -74.8% (active).

On to `c1ccc2c(-c3nc(N4CCOCC4)c4c5c(sc4n3)CCCCCC5)cccc2c1`, for which the growth is 101%.

As to `COc1ccc(S(=O)(=O)Nc2c(/C=C\c3cc(OC)c(OC)c(OC)c3)ccc(OC)c2O)cc1`, the growth is 39.9%.

On to `COc1ccc2nc3cc(Cl)ccc3c(NCCNCC(C)O)c2c1` (stereo not drawn), for which the growth is 32.4%.

For the molecule `COc1ccc(-c2cc(/C=C3\C(=O)Nc4ccc(Cl)cc43)[nH]n2)cc1OC`, the growth is 71.1%.

Consider `Cc1nc2c(c(=O)[nH]1)OCN(Cc1ccccc1)C2`, for which the growth is 79.3%.

With `COc1cc(NC(=O)c2sc3nc4c(cc3c2N)C(O)CCC4)cc(OC)c1` (stereo not drawn), the growth is 85.1%.

For the molecule `CC/C(=C(/c1ccc(OCCN(C)C)cc1)c1ccc(OC(=O)CCCCC(=O)c2c(C)[nH]c(/C=C3\N=C(c4ccc[nH]4)C=C3OC)c2C)cc1)c1ccccc1`, the growth was 45.4%.

In the case of `c1ccc(CP(Cc2ccccc2)c2ccccc2)cc1`, the growth was 73.8%.

For `COc1cc(-c2cc(/C=C/C(=O)c3ccc(N)cc3)[nH]n2)cc(OC)c1OC`, the growth was 6% (active).

For the molecule `CC(C)(Cl)CCC1=C(Cl)C(=O)c2ccccc2C1=O`, the growth is 36.5%.

Consider `COc1ccc(-c2nn(-c3cccc(NC(=O)Nc4ccccc4)c3)cc2-c2ccncc2)cc1Cl`, for which the growth was -39.9% (active).

For `O=C(c1cccs1)c1ccccc1Cc1ccccc1`, the growth was 80.3%.

Regarding `FC(F)(F)c1ccc(-c2cnc(Cl)nc2N2CCC3(CC2)OCCO3)cc1`, the growth was 69.5%.

As for `COc1ccc(-c2nsc3c2NC(=O)CC3c2ccc(F)cc2)cc1` (stereo not drawn), the growth was 48.7%.

Take `Nc1ccc2c(c1)C1(CCC2)NC(=O)NC1=O` (stereo not drawn): the growth is 93.3%.

For `O=C(Nc1cccc(-n2cc(-c3ccncc3)c(-c3cc(O)cc(Cl)c3)n2)c1)c1ccc(N2CCOCC2)c(C(F)(F)F)c1`, the growth is 3.98% (active).

Consider `COc1cc2cc3c(nc2cc1OC)CCN3Cc1ccc(NC(=O)Nc2cc(C(F)(F)F)cc(C(F)(F)F)c2)cc1`, for which the growth is 57.7%.

With `COc1ccc(-c2nn(-c3cccc(NC(=O)c4cccc(C(F)(F)F)c4)c3)cc2-c2ccncc2)cc1Cl`, the growth was 13.9%.

Take `COc1ccc(-c2nc3sccn3c2-c2nc3c([nH]2)C(=O)c2ccccc2C3=O)cc1`: the growth was 71.3%.

`O=C1/C(=C\c2ccccc2)CN(C(=O)c2ccccc2)C/C1=C\c1ccccc1`: the growth is 43%.

As for `CCOC(=O)C1(CC(C)C)CCOC1=O` (stereo not drawn), the growth was 90.1%.

For the molecule `CCOC(=O)N1C/C(=C/c2ccc(Cl)cc2)C(=O)/C(=C/c2ccc(Cl)cc2)C1`, the growth was 45.2%.

Turning to `CCN1CCCC1CNC(=O)c1ncc(-c2ccc(C(F)(F)F)cc2)c(NC2CCCCCC2)n1` (stereo not drawn), the growth is 45%.

Take `CCOC(=O)N/N=C\C(C)=N\NC(=O)OCC`: the growth was 85.1%.

As for `Cc1cc2c(C)c3cc(C)c(N)cc3nc2cc1N`, the growth was 7.87% (active).

Consider `COc1ccc(-c2cc(/C=C/C(=O)c3cc(OC)c(OC)c(OC)c3)[nH]n2)cc1OC`, for which the growth was -92.1% (active).

On to `CC(=O)N1N=C(c2ccc(Cl)cc2)CC1c1sc(Cl)nc1Cl` (stereo not drawn), for which the growth was 40.9%.

As for `O=C1/C(=C/c2ccc([N+](=O)[O-])s2)Oc2ccccc21`, the growth is -78.1% (active).

For the molecule `CN(C)Cc1cn(-c2ncc(-c3ccc(C(F)(F)F)cc3)c(NC3CCCCCC3)n2)nn1`, the growth was 42.9%.

Consider `CSCCCNC(=O)c1ccc2c(c1)/C(=C/c1[nH]c(C)cc1C)C(=O)N2`, for which the growth is 9.33% (active).

For the molecule `Fc1cc(C(F)(F)F)ccc1-c1cncnc1NC1CCCCCC1`, the growth was 79.9%.

For the molecule `CCOC(=O)N1C/C(=C/c2ccc(OC)cc2)C(=O)/C(=C/c2ccc(OC)cc2)C1`, the growth is 17.1%.

As to `COc1ccc2c(c1)N(CCO)C1=C(C(=O)OC1)C2c1cc(OC)c(OC)c(OC)c1` (stereo not drawn), the growth is 15.2%.

On to `Cc1cccc(C)c1NC(=O)c1sc2nc3c(cc2c1N)C(=O)CCC3`, for which the growth was 79.5%.

Regarding `COc1ccc2c(c1OC)O/C(=C\c1ncc([N+](=O)[O-])n1C)C2=O`, the growth is -42.8% (active).

In the case of `COc1ccc(Oc2nc(NC3CCCC3)nc(Sc3ccc(OC)cc3)n2)cc1`, the growth is 57.5%.

The values above are taken from PubChem BioAssay (NCI).
